The supplement of paper PMC3484114
± gives the standard deviation.

Test system: OVCAR-3-derived ovarian cancer stem-like cells (spheroids)
Test: cell growth relative to untreated control; higher = more growth (less inhibition)
Conditions: 2.29 µM; 96 h
How it was run: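 Stem-like cells derived from OVCAR-3 spheroids were dissociated with trypsin and seeded at 50,000 cells/mL in stem cell medium in ultra-low attachment 96-well plates, then preincubated for 24 h. Each compound was added at 2.29 uM to 4 replicate wells and left for 96 h at 37°C, 5% CO2. Viability came from TOX8 resazurin fluorescence (ex 560/em 590 nm) read after 4 h. Percent growth was expressed relative to untreated wells, after blank subtraction and removal of outliers by the Grubbs test.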

| Compound | cell growth [%] |
| --- | --- |
| Cc1c2ccncc2cc2c1[nH]c1ccccc12 | 101 ± 20 |
| COc1ccc2c(c1)C=C([N+](=O)[O-])C(C1OC(C)(C)OC1C1COC(C)(C)O1)O2 (configuration not stated) | 84.6 ± 23 |
| Cc1nc(N)nc(N)c1-c1ccc(Cl)c(Cl)c1 | 102 ± 13 |
| C=C1C(=O)C23CC[C@@H]4C(C)(C(=O)OC)CCCC4(C)[C@@H]2CCC1(O)C3 (some centres not stated) | 13 ± 5.5 |
| N#CC(c1ccccc1)N(CCCCCCN(C(=O)c1ccccc1)C(C#N)c1ccccc1)C(=O)c1ccccc1 (configuration not stated) | 122 ± 23 |
| CN(NC1=NCCO1)c1ccc2ccccc2c1 | 117 ± 18 |
| NC(=S)NN=Cc1ncccc1O | 95.3 ± 16 |
| COc1ccc(N=Cc2ccc(N(CCC#N)S(=O)(=O)c3ccccc3)cc2C)cc1 | 80.6 ± 28 |
| c1coc(CNc2ncnc3[nH]ncc23)c1 | 37.7 ± 8.4 |
| COc1nc(C(Cl)(Cl)Cl)c(Cl)c(OC)c1Cl | 112 ± 17 |
| COc1ccc(-c2cc(=O)c3c(O)cc(O)cc3o2)cc1OC | 4.9 ± 3.4 |
| COC(=O)c1ccc(NCc2cc(O)ccc2O)cc1 | 108 ± 12 |
| CC1OC1C(=O)C1(O)C(C)C(O)C23OC2(C(O)c2c(O)cccc2C3=O)C1O (configuration not stated) | 23.6 ± 6.9 |
| CC1=CC(=O)c2ccccc2C1=O | 89.6 ± 9.4 |
| CC[C@@]1(O)C[C@H](O[C@H]2C[C@H](N(C)C)[C@H](O[C@H]3C[C@H](O)[C@H](O[C@H]4CCC(=O)[C@H](C)O4)[C@H](C)O3)[C@H](C)O2)c2c(cc3c(c2O)C(=O)c2c(O)cccc2C3=O)[C@@H]1C(=O)OC | 48.2 ± 42 |
| CC1=CC(=O)c2cccc(NC3=NCCO3)c21 | 92.8 ± 25 |
| COc1ccccc1[S+]([O-])Nc1ccccc1 (configuration not stated) | 117 ± 25 |
| O=C(CC(O)(C(F)(F)F)C(F)(F)Cl)CC(O)(C(F)(F)F)C(F)(F)Cl (configuration not stated) | 66.8 ± 21 |
| O=C(Nc1ccc2c(c1)oc(=O)c1ccccc12)C(Cl)Cl | 10.2 ± 2.1 |
| CCN(CC)CCCC(C)Nc1c2ccc(Cl)cc2nc2ccc(OC)cc12 (configuration not stated) | 37.6 ± 6.1 |
| CCN(CC)CCCC(C)Nc1ccnc(/C=C/c2ccc(Cl)cc2)c1 (configuration not stated) | 84.6 ± 25 |

| Compound | cell growth [%] |
| --- | --- |
| CN(Cc1cnc2nc(N)nc(N)c2n1)c1ccc(C(=O)N[C@@H](CCC(=O)O)C(=O)O)cc1 | 96.7 ± 31 |
| Nc1nc(-c2cccs2)cs1 | 57.1 ± 11 |
| CSC1SC[C@H]2C(=O)N(C)[C@@H](C(C)C)C(=O)OC[C@@H](NC(=O)c3cnc4ccccc4n3)C(=O)N[C@@H](C)C(=O)N(C)[C@@H]1C(=O)N(C)[C@@H](C(C)C)C(=O)OC[C@@H](NC(=O)c1cnc3ccccc3n1)C(=O)N[C@@H](C)C(=O)N2C (some centres not stated) | 19.7 ± 3.8 |
| O=C(CC1(O)C(=O)Nc2c(Cl)ccc(Cl)c21)c1ccc(Cl)cc1Cl (configuration not stated) | 123 ± 11 |
| O=C1c2ccccc2C(=O)c2sc(Nc3ccc(Cl)c(Cl)c3)nc21 | 9.6 ± 7 |
| Cc1nc2c(o1)C(=O)c1ccccc1C2=Nc1ccccc1 | 123 ± 56 |
| O=[N+]([O-])c1cccc2c(N=Nc3ccc4ccccc4c3O)c(O)cc(S(=O)(=O)O)c12 | 74.2 ± 40 |
| O=C(NC1=C(Cl)C(=O)c2ccccc2C1=O)C(=O)C(C(=O)c1ccc2ccccc2c1)C1OC(=O)c2ccccc21 (configuration not stated) | 89.6 ± 20 |
| O=c1[nH]c2ccc(O)cc2o1 | 80.8 ± 13 |
| O=C1/C(=C\c2ccc(Cl)c(Cl)c2)CN(C(=O)CCN2CCOCC2)C/C1=C\c1ccc(Cl)c(Cl)c1 | 63.5 ± 9.5 |
| O=c1cnn(C2OC(CO)C(O)C2O)c(=S)[nH]1 (configuration not stated) | 100 ± 24 |
| Cc1c2cc[n+](CCN3CCCCC3)cc2c(C)c2c1[nH]c1ccc(O)cc12 | 146 ± 52 |
| N[C@@H](CSC(c1ccccc1)(c1ccccc1)c1ccccc1)C(=O)O | 34.8 ± 6.7 |
| O=S(=O)(c1cccc(N=C=S)c1)c1cccc(N=C=S)c1 | 111 ± 11 |
| O=c1ccc2ccc(CBr)cc2o1 | 84.2 ± 21 |
| CC(=O)SC(SC(C)=O)SC(C)=O | 97.1 ± 26 |
| C[C@H](CN1CC(=O)NC(=O)C1)N1CC(=O)NC(=O)C1 | 131 ± 20 |
| OC(CBr)C(O)C(O)C(O)CBr (configuration not stated) | 11.6 ± 4 |
| CS(=O)(=O)c1nc(N)nc2nc[nH]c12 | 99.3 ± 19 |
| O=C1C=Cc2ncccc2C1=O | 97.9 ± 16 |
| C=C(Cl)C(Cl)(CBr)CCC(Br)C(C)(C)Cl (configuration not stated) | 70.7 ± 16 |
